The values that follow come from paper PMC7862700, “An all-to-all approach to the identification of sequence-specific readers for epigenetic DNA modifications on cytosine”.

Assay in all cases: DAPPL (digital affinity profiling via proximity ligation, sequencing); 10 mM Tris-HCl pH 7.5, 50 mM NaCl, 1 mM DTT, 4% glycerol, room temperature, 30 min; GST-TFs on glutathione beads, 16-mer random dsDNA library, 0.1% formaldehyde crosslink after washing; high values mean tight binding
Test [1] deals with T1, FLI1 (Homo sapiens, UniProt Q01543 1-452).
T1 sequence: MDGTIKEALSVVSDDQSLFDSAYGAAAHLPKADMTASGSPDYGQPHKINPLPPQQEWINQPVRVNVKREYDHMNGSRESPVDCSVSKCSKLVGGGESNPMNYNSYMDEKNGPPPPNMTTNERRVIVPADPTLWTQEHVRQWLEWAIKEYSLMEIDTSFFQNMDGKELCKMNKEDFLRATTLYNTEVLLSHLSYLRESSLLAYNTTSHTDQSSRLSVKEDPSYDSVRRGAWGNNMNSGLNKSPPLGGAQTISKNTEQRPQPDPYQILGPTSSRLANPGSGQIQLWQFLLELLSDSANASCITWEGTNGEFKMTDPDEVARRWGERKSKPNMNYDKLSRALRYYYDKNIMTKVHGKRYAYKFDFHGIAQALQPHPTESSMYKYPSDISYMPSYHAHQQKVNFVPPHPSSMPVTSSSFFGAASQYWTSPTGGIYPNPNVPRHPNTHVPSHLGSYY
The note with it: protein: recombinant; tags: N-terminal GST; dsDNA, one strand shown. Put shortly:
(§1)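 The binding signal reported is, for every hexamer, its read frequency for a factor over its read frequency for the tag-only sample. Reads came from pools of yeast-expressed, GST-fused human transcription factors on glutathione beads, barcoded with DNA and mixed with that sample, which were incubated with 200 nmole of a random double-stranded 16-mer DNA library in Tris/NaCl/DTT/glycerol buffer at room temperature for 30 min. After washing, the pools were crosslinked with 0.1% formaldehyde, proximity-ligated with BsaI/T4 ligase for 1 h at 37 °C, PCR-amplified and sequenced on an Illumina NextSeq500.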

The target in test [2] is T2, ELK1 (Homo sapiens, UniProt P19419 1-428).
T2 sequence: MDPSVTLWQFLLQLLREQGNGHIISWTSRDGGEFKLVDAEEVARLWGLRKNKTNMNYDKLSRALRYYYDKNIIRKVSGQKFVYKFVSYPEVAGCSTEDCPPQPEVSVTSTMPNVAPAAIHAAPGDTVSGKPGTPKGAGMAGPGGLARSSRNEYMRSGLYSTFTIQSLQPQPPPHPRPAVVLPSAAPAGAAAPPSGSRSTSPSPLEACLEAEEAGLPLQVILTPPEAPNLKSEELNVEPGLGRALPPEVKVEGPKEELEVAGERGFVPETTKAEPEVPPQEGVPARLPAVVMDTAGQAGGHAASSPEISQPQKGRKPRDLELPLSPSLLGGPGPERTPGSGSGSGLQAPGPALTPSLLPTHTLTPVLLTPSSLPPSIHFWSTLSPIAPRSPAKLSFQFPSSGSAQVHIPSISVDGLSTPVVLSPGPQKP
The note with it: protein: recombinant; tags: N-terminal GST; dsDNA, one strand shown. Put shortly:
as §1

The target in test [3] is T3, GABPA (Homo sapiens, UniProt Q06546 1-454).
T3 sequence: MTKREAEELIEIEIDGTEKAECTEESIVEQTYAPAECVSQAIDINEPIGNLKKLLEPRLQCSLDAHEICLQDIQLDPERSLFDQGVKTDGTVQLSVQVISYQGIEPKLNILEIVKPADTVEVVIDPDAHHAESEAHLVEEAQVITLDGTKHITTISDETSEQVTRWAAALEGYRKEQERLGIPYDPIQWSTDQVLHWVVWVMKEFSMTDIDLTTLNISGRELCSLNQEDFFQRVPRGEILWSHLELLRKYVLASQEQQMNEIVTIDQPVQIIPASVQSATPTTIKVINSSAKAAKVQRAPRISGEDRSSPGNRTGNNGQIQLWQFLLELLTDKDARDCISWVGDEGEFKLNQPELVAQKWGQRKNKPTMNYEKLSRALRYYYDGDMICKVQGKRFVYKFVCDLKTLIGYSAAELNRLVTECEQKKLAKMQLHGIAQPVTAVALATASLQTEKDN
The note with it: protein: recombinant; tags: N-terminal GST; dsDNA, one strand shown. Put shortly:
as §1

Test [4] addresses T4, ERG (Homo sapiens, UniProt P11308 1-479).
T4 sequence: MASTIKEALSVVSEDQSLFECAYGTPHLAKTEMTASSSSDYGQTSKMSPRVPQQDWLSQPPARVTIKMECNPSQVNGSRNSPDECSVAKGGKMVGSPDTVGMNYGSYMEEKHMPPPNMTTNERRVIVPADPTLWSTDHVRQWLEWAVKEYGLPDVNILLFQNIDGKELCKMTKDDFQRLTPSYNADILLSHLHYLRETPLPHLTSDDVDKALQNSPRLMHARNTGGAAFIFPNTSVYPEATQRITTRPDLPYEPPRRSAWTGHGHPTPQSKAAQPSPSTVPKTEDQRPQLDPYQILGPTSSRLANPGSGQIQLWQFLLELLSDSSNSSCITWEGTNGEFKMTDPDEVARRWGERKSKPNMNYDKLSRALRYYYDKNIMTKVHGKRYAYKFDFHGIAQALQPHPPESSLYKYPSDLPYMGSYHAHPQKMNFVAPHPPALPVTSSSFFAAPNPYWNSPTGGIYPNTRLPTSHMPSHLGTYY
The note with it: protein: recombinant; tags: N-terminal GST; dsDNA, one strand shown. In short, it runs like this: as §1

The target of test [5] is ELF1 (Homo sapiens, UniProt P32519 1-619). The note with it: protein: recombinant; tags: N-terminal GST; dsDNA, one strand shown. In short, it runs like this:
as §1

In test [6] the target is T5, EHF (Homo sapiens, UniProt Q9NZC4 1-300).
T5 sequence: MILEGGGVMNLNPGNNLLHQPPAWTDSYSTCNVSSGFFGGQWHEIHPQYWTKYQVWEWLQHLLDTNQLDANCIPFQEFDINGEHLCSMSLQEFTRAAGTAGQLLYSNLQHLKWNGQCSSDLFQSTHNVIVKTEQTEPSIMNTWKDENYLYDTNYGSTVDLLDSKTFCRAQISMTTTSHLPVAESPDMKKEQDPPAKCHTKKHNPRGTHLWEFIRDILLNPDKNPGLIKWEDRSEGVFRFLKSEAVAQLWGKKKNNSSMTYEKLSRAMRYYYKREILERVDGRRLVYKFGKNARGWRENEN
The note with it: protein: recombinant; tags: N-terminal GST; dsDNA, one strand shown. In short, it runs like this: as §1

The target of test [7] is SPI1 (Homo sapiens, UniProt P17947 1-270). The note with it: protein: recombinant; tags: N-terminal GST; dsDNA, one strand shown. Put shortly: as §1
Test [8] concerns the target SPIB (Homo sapiens, UniProt Q01892 1-262). The note with it: protein: recombinant; tags: N-terminal GST; dsDNA, one strand shown. In short, it runs like this:
as §1

Test [9] deals with T6, ELK3 (Homo sapiens, UniProt P41970 1-407).
T6 sequence: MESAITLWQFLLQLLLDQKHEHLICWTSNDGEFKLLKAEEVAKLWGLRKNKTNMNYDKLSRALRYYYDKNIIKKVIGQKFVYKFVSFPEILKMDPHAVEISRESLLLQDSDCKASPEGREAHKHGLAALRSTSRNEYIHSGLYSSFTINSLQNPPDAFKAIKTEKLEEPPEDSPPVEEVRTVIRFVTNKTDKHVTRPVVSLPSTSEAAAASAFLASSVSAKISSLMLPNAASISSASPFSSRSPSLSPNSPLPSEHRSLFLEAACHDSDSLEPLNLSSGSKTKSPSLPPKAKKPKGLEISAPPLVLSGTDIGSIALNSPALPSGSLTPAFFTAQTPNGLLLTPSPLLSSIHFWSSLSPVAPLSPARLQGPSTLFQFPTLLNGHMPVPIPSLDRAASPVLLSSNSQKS
The note with it: protein: recombinant; tags: N-terminal GST; dsDNA, one strand shown. In short, it runs like this:
as §1

Test [10] deals with T7, FEV (Homo sapiens, UniProt Q99581 1-238).
T7 sequence: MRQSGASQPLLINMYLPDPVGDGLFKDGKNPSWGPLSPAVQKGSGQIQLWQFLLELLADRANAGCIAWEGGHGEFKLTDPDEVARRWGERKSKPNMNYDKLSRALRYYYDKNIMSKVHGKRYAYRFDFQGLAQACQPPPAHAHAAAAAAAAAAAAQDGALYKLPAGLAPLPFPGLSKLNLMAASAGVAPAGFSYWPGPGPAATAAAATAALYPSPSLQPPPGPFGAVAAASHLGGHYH
The note with it: protein: recombinant; tags: N-terminal GST; dsDNA, one strand shown. Put shortly: as §1

Test [11] concerns the target ETV5 (Homo sapiens, UniProt P41161 1-510). The note with it: protein: recombinant; tags: N-terminal GST; dsDNA, one strand shown. Put shortly: as §1
Test [12] deals with HSF1 (Homo sapiens, UniProt Q00613 1-529). The note with it: protein: recombinant; tags: N-terminal GST; chain copies: 3; dsDNA, one strand shown. In short, it runs like this:
as §1

Test [13] addresses T8, SPIC (Homo sapiens, UniProt Q8N5J4 1-248).
T8 sequence: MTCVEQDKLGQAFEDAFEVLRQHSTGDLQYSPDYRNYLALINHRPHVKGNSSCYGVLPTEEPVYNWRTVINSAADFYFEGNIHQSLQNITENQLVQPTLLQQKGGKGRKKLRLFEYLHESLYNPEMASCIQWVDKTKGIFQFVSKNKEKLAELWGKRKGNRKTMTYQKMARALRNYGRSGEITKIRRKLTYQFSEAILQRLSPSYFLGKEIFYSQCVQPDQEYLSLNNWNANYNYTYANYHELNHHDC
The note with it: protein: recombinant; tags: N-terminal GST; dsDNA, one strand shown. In short, it runs like this: as §1

The target in test [14] is ELF4 (Homo sapiens, UniProt Q99607 1-663). The note with it: protein: recombinant; tags: N-terminal GST; dsDNA, one strand shown. Put shortly: as §1
Test [15] concerns the target T9, ELK4 (Homo sapiens, UniProt P28324-2 1-405).
T9 sequence: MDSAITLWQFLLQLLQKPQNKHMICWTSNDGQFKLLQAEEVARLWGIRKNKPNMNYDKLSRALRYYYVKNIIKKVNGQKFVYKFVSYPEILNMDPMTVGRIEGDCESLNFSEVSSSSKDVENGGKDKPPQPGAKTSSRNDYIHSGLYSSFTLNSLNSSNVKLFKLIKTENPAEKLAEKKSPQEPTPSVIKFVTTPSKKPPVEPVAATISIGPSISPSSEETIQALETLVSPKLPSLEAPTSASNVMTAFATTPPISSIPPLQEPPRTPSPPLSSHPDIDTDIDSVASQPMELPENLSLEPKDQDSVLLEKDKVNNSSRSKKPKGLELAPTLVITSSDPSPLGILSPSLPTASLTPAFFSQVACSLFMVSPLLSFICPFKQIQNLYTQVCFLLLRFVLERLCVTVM
The note with it: protein: recombinant; tags: N-terminal GST; dsDNA, one strand shown. Put shortly: as §1

Test [16] has as its target T10, ETV2 (Homo sapiens, UniProt O00321 1-342).
T10 sequence: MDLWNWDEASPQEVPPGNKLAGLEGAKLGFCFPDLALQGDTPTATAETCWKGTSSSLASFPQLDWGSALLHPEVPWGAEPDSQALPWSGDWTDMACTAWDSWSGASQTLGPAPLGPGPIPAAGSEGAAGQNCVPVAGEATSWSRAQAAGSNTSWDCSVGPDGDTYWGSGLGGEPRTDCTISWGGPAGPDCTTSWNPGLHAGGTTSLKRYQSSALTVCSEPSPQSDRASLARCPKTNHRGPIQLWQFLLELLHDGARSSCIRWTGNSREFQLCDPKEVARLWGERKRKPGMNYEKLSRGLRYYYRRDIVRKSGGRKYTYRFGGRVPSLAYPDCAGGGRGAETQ
The note with it: protein: recombinant; tags: N-terminal GST; dsDNA, one strand shown. In short, it runs like this: as §1

Test [17] deals with CRX (Homo sapiens, UniProt O43186 1-299). The note with it: protein: recombinant; tags: N-terminal GST; dsDNA, one strand shown. In short, it runs like this: as §1
Test [18] has as its target ETV1 (Homo sapiens, UniProt P50549 1-477). The note with it: protein: recombinant; tags: N-terminal GST; dsDNA, one strand shown. Put shortly: as §1

Sequence of SPIB (Q01892 whole entry): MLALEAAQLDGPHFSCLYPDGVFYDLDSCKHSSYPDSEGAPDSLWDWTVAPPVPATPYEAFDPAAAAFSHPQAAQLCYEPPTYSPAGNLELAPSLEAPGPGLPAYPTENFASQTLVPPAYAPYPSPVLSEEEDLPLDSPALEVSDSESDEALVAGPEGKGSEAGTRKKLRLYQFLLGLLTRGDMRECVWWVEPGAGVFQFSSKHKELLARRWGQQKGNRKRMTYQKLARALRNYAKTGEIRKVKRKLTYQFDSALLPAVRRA
Sequence of HSF1 (Q00613 whole entry): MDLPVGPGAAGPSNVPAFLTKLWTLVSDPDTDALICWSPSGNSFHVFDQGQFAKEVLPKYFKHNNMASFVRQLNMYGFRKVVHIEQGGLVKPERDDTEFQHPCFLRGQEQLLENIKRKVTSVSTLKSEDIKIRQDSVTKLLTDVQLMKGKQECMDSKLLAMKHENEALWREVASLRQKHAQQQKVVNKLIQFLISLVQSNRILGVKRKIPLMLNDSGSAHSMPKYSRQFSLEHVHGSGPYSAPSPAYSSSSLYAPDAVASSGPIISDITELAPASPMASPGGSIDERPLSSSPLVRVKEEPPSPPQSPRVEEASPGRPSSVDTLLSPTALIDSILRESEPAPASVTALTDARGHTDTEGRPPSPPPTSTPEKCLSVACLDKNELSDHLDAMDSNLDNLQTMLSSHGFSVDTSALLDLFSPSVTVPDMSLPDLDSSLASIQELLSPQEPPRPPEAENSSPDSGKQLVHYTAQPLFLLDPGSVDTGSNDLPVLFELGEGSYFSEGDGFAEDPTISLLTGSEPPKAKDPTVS
Sequence of ETV1 (P50549 whole entry): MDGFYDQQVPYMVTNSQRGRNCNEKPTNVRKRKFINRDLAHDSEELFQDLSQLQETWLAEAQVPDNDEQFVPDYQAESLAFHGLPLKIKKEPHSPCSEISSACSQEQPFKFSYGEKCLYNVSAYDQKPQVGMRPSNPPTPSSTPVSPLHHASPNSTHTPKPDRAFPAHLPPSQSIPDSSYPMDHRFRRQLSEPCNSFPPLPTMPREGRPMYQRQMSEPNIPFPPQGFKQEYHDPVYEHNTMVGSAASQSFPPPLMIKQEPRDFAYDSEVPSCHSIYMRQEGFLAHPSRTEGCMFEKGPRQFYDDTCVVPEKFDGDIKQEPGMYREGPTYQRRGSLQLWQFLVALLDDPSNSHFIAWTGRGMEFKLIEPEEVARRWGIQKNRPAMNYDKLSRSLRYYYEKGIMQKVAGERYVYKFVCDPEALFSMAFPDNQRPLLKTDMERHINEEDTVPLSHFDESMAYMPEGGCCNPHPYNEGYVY
Sequence of CRX (O43186 whole entry): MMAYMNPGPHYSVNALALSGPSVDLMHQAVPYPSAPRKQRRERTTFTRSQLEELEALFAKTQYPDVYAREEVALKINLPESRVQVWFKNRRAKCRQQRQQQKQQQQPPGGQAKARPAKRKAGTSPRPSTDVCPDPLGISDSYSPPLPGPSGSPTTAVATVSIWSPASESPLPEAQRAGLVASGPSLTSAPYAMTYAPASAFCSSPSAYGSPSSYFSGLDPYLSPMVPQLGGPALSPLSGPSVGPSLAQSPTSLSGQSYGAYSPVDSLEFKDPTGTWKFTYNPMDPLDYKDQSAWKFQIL
Sequence of ELF4 (Q99607 whole entry): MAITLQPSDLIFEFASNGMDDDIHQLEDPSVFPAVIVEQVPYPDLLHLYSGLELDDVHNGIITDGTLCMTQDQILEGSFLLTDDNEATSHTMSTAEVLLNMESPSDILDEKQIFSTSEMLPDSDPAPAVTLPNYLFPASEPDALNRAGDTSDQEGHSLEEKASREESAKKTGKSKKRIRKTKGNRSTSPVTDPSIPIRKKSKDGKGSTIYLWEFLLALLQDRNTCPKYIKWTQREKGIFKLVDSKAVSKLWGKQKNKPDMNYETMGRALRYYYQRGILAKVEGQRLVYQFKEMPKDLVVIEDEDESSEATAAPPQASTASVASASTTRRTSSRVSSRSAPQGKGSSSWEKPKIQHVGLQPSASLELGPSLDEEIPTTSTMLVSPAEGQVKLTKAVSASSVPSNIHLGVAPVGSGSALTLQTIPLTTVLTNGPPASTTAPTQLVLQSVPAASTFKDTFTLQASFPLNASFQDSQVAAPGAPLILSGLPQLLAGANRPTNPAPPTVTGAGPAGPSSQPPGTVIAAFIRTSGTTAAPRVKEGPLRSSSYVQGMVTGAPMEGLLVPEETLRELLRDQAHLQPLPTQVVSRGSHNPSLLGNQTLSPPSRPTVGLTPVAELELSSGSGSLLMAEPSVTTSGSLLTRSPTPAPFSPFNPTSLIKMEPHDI
Sequence of ETV5 (P41161 whole entry): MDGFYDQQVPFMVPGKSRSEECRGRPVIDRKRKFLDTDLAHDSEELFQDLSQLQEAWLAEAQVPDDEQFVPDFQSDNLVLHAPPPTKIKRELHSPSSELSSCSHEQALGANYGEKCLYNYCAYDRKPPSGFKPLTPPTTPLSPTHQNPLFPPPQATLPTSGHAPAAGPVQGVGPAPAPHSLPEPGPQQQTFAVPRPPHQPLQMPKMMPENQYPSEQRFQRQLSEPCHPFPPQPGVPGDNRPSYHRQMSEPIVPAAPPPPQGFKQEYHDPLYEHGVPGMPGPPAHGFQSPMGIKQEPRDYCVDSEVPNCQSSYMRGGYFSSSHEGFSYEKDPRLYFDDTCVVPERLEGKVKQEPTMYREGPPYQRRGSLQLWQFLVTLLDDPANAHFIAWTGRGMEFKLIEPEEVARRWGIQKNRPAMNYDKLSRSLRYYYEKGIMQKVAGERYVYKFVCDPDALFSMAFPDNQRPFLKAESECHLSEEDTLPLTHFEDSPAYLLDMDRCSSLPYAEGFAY
Sequence of ELF1 (P32519 whole entry): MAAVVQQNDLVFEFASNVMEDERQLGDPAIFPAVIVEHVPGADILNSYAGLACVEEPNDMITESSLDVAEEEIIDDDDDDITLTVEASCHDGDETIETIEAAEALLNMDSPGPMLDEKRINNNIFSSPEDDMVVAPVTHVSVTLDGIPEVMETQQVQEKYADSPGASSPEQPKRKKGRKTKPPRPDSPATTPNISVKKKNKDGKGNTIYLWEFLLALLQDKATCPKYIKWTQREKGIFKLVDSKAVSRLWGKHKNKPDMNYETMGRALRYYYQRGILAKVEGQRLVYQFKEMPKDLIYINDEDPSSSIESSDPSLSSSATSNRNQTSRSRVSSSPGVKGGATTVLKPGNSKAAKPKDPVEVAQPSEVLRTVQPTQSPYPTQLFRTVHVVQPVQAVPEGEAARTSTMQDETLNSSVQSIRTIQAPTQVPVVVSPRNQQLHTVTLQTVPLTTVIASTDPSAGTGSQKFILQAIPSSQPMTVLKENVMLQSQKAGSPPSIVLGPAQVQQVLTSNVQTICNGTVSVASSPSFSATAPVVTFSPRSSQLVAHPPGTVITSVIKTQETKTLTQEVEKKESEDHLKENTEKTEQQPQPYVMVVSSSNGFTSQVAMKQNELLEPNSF

As to TTAGAA, the binding signal in test [1] is 1 fold enrichment (6-mer frequency, TF over GST control); in test [2], 1.02 fold enrichment (6-mer frequency, TF over GST control); in test [3], 1.01 fold enrichment (6-mer frequency, TF over GST control); in test [4], 1.05 fold enrichment (6-mer frequency, TF over GST control); in test [5], 1.14 fold enrichment (6-mer frequency, TF over GST control); in test [6], 1.14 fold enrichment (6-mer frequency, TF over GST control). The binding signal in test [7] is 1.13 fold enrichment (6-mer frequency, TF over GST control); in [8], 1.03 fold enrichment (6-mer frequency, TF over GST control); in test [9], 1.06 fold enrichment (6-mer frequency, TF over GST control); in test [10] it was 1.02 fold enrichment (6-mer frequency, TF over GST control); in test [11] it was 1.01 fold enrichment (6-mer frequency, TF over GST control); in [12], 1.93 fold enrichment (6-mer frequency, TF over GST control). The binding signal in [13] is 1.25 fold enrichment (6-mer frequency, TF over GST control); in [14] it was 1.04 fold enrichment (6-mer frequency, TF over GST control); in test [15], 1.1 fold enrichment (6-mer frequency, TF over GST control); in test [16], 1.13 fold enrichment (6-mer frequency, TF over GST control); in test [17], 2.08 fold enrichment (6-mer frequency, TF over GST control); in test [18] it was 1.11 fold enrichment (6-mer frequency, TF over GST control).
